According to PubChem BioAssay (NCATS):
Records with an inconclusive call do not appear. Entries that show only a call come without a potency. Active and inactive are the calls of the source. Calls follow the shape of the dose curve; as a rule, active = well fitted inhibition curve with a large enough effect; inconclusive = small, poorly fitted or top-dose-only effect; inactive = flat fitted curve, though single readings scatter.

What follows are molecules tested against Glutathione peroxidase 1 (Homo sapiens) (UniProt P07203) (assay: Primary qHTS Assay for Inhibitors of Recombinant Selenoprotein Glutathione Peroxidase 1 (GPX1) (AID 1845191)). Settings: recombinant GPX1, GR-coupled NADPH fluorescence, 15 min; series mostly up to 48.8 µM.
Glutathione peroxidase 1 (Homo sapiens), sequence (P07203 whole entry, looked up): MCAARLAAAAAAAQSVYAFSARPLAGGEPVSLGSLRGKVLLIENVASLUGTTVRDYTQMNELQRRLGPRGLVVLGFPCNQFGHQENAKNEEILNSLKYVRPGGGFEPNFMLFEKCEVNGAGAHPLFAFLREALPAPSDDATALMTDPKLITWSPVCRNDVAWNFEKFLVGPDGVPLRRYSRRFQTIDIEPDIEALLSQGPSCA
Summary of the method: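 Recombinant GPX1 (10 nM final) was preincubated with compound for 30 min at room temperature, then reacted with 1 mM GSH, 0.5 mM CHP, 0.5 mM NADPH and 100 nM glutathione reductase; NADPH fluorescence (340/450 nm) was read at 0 and 15 min.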
Also: nearly all actives have a fitted effect of over 65% in size.

| SMILES | Potency |
| --- | --- |
| CCOC(=O)c1cnn(-c2ccccc2)c1NC(=O)c1cc2nc(-c3ccco3)cc(C(F)(F)Cl)n2n1 | inactive |
| Cc1nc(Nc2cnn(C3CCNCC3)c2)nc2c1N(C)C(=O)c1cc3ccccc3cc1N2C | inactive |
| C/C=C(\C)C(=O)OC1C(C)C2(O)C(C=C(CO)CC3(O)C(=O)C(C)=CC32)C2C(C)(C)C12OC(C)=O (configuration not stated) | inactive |
| C=C1C(=O)OC2C=C(C)CC/C=C(\CO)CC(O)C12 (configuration not stated) | inactive |
| CN1CCN(C2=Nc3ccccc3Nc3ccc(OS(=O)(=O)C(F)(F)F)cc32)CC1 | inactive |
| C=C(C)[C@@H]1CC=C(COC(=O)NC(=O)c2ncn3c(=O)n(C)nnc23)CC1 | inactive |
| c1ccc(-c2cnn3cc(-c4ccc(OCCN5CCOCC5)cc4)cnc23)cc1 | inactive |
| CCC(C)/C=C(C)/C=C/C1=CC2=C(Cl)C(=O)C(C)(OC(C)=O)C(=O)C2(O)C(OC)O1 (configuration not stated) | inactive |
| O=C(Nc1ccc(-c2ccc(Cl)c(Cl)c2)cc1)C1=C(O)c2ccccc2S(=O)(=O)N1 | inactive |
| C[C@@H]1CC[C@@]23CC[C@]4(C)[C@@](C=CC5[C@@]6(C)CC[C@H](O)C(C)(C)C6CC[C@]54C)(OC2=O)C3[C@H]1C (some centres not stated) | inactive |
| O=C(NCCN1CCN(c2cccc3ccc(O)cc23)CC1)c1ccc(F)cc1 | inactive |

The molecules below were run against Phospholipid hydroperoxide glutathione peroxidase GPX4 (Homo sapiens) (UniProt P36969) (assay: Primary qHTS Assay for Inhibitors of Recombinant Selenoprotein Glutathione Peroxidase 4 (GPX4) (AID 1845192)). Settings: recombinant GPX4, GR-coupled NADPH fluorescence, 15 min; series mostly up to 50 µM.
Phospholipid hydroperoxide glutathione peroxidase GPX4 (Homo sapiens), sequence (P36969 whole entry, looked up): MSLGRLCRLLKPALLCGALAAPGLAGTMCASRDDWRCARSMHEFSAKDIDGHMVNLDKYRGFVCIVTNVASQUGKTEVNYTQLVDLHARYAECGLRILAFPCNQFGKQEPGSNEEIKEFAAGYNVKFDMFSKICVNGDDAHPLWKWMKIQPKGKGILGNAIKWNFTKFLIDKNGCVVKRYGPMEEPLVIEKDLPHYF
Summary of the method: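 GR-coupled readout: 100 nM GR, 1 mM GSH, 0.5 mM NADPH; NADPH fluorescence (ex 340/em 450 nm) read at t=0 and after 15 min RT. GPX4 200 nM, preincubated 30 min with compound; substrate 0.5 mM CHP.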

| SMILES | Potency |
| --- | --- |
| C=C1CC[C@@H](O)[C@]2(C)CC[C@H]3C(=C)C(=O)O[C@@H]3[C@@H]12 | inactive |
| CC(C)c1cccc(C(C)C)c1NC(=O)Nc1ccc(Sc2ccc([N+](=O)[O-])cc2)cc1 | inactive |
| OC1CCC(Nc2nc(-c3ccccc3)nc3[nH]ccc23)CC1 (configuration not stated) | inactive |
| CC(/C=C/C(=O)NO)=C\[C@@H](C)C(=O)c1ccc(N(C)C)cc1 | inactive |
| CC[C@H](C(=O)Nc1ccccc1N1CCCC1)c1ccccc1 | inactive |
| CC(C)(C)C1CCN(C(=O)n2ncc(C(O)(c3ccccc3)c3ccccc3)n2)CC1 | inactive |
| CCOc1ccc(CCNC(=O)c2cc3sc(Cl)cc3n2C)cc1OCC | inactive |
| C[C@@H](NC(=O)C(=O)c1c[nH]c2ccc([N+](=O)[O-])cc12)c1ccccc1 | inactive |
| C#CCNCc1cc2cc(OCc3ccccc3)ccc2[nH]1 | inactive |
| O=S(=O)(Nc1ccccc1N1CCCCC1)c1ccc(Cl)s1 | inactive |
| CC(C)(C)OC(=O)c1ncn2c1C(C)(C)Nc1ccccc1-2 | inactive |
| COc1cc2c(cc1O)C1(Cc3ccc4c(c3C1O)OCO4)[N+](C)([O-])CC2 (configuration not stated) | inactive |
| C=CS(=O)(=O)NC1CCN(C(=O)CNc2cc(I)c(Cl)cc2OC)CC1 | inactive |
| O=S(=O)(NCc1ccccn1)c1ccc(Br)c2ccccc12 | inactive |
| CC(C)/C=C1\NC(=O)C(C(C)C)n2c1nc1ccccc1c2=O (configuration not stated) | inactive |
| CCN(CC)C(=O)C(c1ccccc1)N1CCN(c2ccc(NC(=O)c3ccccc3-c3cccnc3)cc2F)CC1 (configuration not stated) | inactive |
| COc1cc2ncnc(Nc3ccc(F)c(Cl)c3)c2cc1O | inactive |
| COC(=O)C[C@H]1[C@]2(C)C3=C(C)[C@H](c4ccoc4)C[C@H]3O[C@@H]2[C@H](O)C2[C@](C)(C(=O)OC)C=CC(=O)[C@@]21C (some centres not stated) | inactive |
| CCCOc1ccc(CCc2nc3cc(-c4c(C)noc4C)ccc3n2CCN2CCOCC2)cc1 | inactive |
| Cn1c(CO)c(-c2ccccc2)c2cc([N+](=O)[O-])ccc21 | inactive |
| CC(C)=C[C@@H]1[C@H](CO[C@@H]2O[C@H](CO)[C@@H](O)[C@H](O)[C@H]2O)C1(C)C | inactive |
| Cc1cc(C)c2c(c1)C(N(Cc1cc(C(F)(F)F)cc(C(F)(F)F)c1)c1nnn(C)n1)CCCN2CC1CCC(C(=O)O)CC1 (configuration not stated) | inactive |
| CCOc1ccc(-n2c(C(C)N(Cc3cccnc3)C(=O)Cc3ccc(F)c(C(F)(F)F)c3)nc3ncccc3c2=O)cc1 (configuration not stated) | inactive |
| COc1ccc(NC(=O)c2ccc(-c3ccc(-c4nnc(C)o4)cc3C)cc2)cc1N1CCN(C)CC1 | inactive |
| CN1CCN(c2ccc(OC(F)(F)F)c(Nc3ncc4c(n3)-c3c(c(C(N)=O)nn3CCO)CC4)c2)CC1 | inactive |
| CC(C)=CCC[C@](C)(O[C@@H]1O[C@H](CO[C@@H]2OC[C@@H](O)[C@H](O)[C@H]2O)[C@@H](O)[C@H](O)[C@H]1O)[C@H]1CC[C@]2(C)[C@@H]1[C@H](O)C[C@@H]1[C@@]3(C)CC[C@H](O[C@@H]4O[C@H](CO)[C@@H](O)[C@H](O)[C@H]4O)C(C)(C)[C@@H]3CC[C@]12C | inactive |
